Data on eight compounds can be found in PubChem BioAssay (Tox21).

Assay [1] addresses Peroxisome proliferator-activated receptor delta (Homo sapiens) (UniProt Q03181). The assay can be described thus: qHTS assay to identify small molecule agonists of the peroxisome proliferator-activated receptor delta (PPARd) signaling pathway (AID 743212). In short, it runs like this: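 GeneBLAzer UAS-bla HEK293H cells carrying a PPARδ construct were exposed to compounds at 37 °C. Beta-lactamase activity was read by FRET fluorescence after 2 h at room temperature with LiveBLAzer B/G substrate.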
(Quantitative high-throughput screening tests each substance at several concentrations.)

A short description of assay [2]: qHTS assay to identify small molecule antagonists of the peroxisome proliferator-activated receptor delta (PPARd) signaling pathway - cell viability counter screen (AID 743213; active = well fitted curve in the direction sought with a large enough effect in the repeat runs; an effect the other way counts as inactive or inconclusive; note: nearly all actives have a fitted effect of over 50% in size). In outline: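 Agonist-stimulated (L165041, 300 nM final) HEK293H PPARd UAS-bla cells are exposed to compounds for 17 h at 37 C, and ATP-based luminescence (CellTiter-Glo) from the same wells reports cytotoxicity.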

The target in assay [3] is Peroxisome proliferator-activated receptor delta (Homo sapiens) (UniProt Q03181). As to the kind of experiment: qHTS assay to identify small molecule antagonists of the peroxisome proliferator-activated receptor delta (PPARd) signaling pathway (AID 743215; active = well fitted inhibition curve with a large enough effect in the signal ratio in the repeat runs, not every such curve was filed as active; the % refers to the signal ratio; note: series mostly up to about 62 µM). In outline: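 PPARd UAS-bla HEK293H cells were pre-incubated 5 h at 37 C, then given test compounds in DMSO plus agonist L165041 (300 nM final). After 17 h at 37 C, beta-lactamase FRET substrate was added; fluorescence read after 2 h at room temperature.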
Peroxisome proliferator-activated receptor delta (Homo sapiens), sequence (Q03181 whole entry, looked up): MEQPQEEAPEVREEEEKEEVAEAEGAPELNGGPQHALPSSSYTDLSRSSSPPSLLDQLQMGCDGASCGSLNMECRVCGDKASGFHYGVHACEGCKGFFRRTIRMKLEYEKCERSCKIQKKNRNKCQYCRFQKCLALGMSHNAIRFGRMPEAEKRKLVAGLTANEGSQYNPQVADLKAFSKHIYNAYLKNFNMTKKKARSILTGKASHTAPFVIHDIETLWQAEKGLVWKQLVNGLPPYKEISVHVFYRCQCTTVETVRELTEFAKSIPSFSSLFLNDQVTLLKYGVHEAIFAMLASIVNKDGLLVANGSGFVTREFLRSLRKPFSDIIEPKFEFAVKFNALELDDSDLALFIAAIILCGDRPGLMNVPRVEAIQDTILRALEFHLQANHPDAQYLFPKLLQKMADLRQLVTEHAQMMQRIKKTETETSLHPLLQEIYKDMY

For assay [4], the target named is Bile acid receptor (Homo sapiens) (UniProt Q96RI1). The assay can be described thus: qHTS assay to identify small molecule antagonists of the farnesoid-X-receptor (FXR) signaling pathway (AID 743217; active = well fitted inhibition curve with a large enough effect in the signal ratio in the repeat runs, not every such curve was filed as active; the % refers to the signal ratio). In short, it runs like this:
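FXR-UAS-bla HEK 293T cells pre-incubated 5 h at 37 °C, then exposed to compounds with chenodeoxycholic acid (50 uM final) for 16 h at 37 °C. Beta-lactamase reporter read by LiveBLAzer B/G FRET substrate fluorescence after 2 h at room temperature.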

The nature of assay [5]: qHTS assay to identify small molecule agonists of the farnesoid-X-receptor (FXR) signaling pathway - cell viability counter screen (AID 743218; active = well fitted curve in the direction sought with a large enough effect in the repeat runs; an effect the other way counts as inactive or inconclusive; note: nearly all actives have a fitted effect of over 45% in size; note: potency is the fitted concentration of half-maximal effect). In outline: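 FXR-UAS-bla HEK 293T cells, plated 5 h at 37 C, were exposed to compounds for 16 h at 37 C. CellTiter-Glo was then added to the same wells as the bla readout; luminescence read after 30 min at room temperature.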
In assay [6] the target is Bile acid receptor (Homo sapiens) (UniProt Q96RI1). As to the kind of experiment: qHTS assay to identify small molecule agonists of the farnesoid-X-receptor (FXR) signaling pathway (AID 743220; active = well fitted activation curve with a large enough effect in the signal ratio in the repeat runs, not every such curve was filed as active; the % refers to the signal ratio). In short, it runs like this: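 Beta-lactamase reporter under UAS control in GeneBLAzer FXR HEK 293T cells (5000/well) measured with LiveBLAzer FRET substrate after 2 h at room temperature. Compound exposure lasted 16 h at 37C.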
Bile acid receptor (Homo sapiens), sequence (Q96RI1 whole entry, looked up): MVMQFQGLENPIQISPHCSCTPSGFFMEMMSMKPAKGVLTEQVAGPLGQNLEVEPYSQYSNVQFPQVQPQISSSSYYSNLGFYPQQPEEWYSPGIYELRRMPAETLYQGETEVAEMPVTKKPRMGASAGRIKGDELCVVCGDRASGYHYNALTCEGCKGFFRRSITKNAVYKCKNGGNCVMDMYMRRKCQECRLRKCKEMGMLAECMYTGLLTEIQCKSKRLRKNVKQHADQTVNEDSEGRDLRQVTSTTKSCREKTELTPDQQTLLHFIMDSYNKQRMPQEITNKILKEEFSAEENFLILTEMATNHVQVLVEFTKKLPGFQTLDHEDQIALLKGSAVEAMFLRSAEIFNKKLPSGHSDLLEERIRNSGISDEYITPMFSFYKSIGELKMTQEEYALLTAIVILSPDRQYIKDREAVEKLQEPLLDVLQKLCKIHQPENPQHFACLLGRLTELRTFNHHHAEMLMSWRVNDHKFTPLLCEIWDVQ

Assay [7] is described as follows: qHTS assay to identify small molecule antagonists of the farnesoid-X-receptor (FXR) signaling pathway - cell viability counter screen (AID 743221; active = well fitted cell-killing curve with a large enough effect in the repeat runs, not every such curve was filed as active; note: nearly all actives have a fitted effect of over 50% in size; note: potency is the fitted concentration of half-maximal effect). In short, it runs like this: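 Cytotoxicity is taken from ATP luminescence (CellTiter-Glo, 30 min, room temperature) in FXR-bla HEK 293T cells previously incubated 16 h at 37 C with compound and chenodeoxycholic acid at 50 uM final.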

Assay [8] concerns the target Vitamin D3 receptor (Homo sapiens) (UniProt P11473). The assay can be described thus: qHTS assay to identify small molecule agonists of the vitamin D receptor (VDR) signaling pathway (AID 743222). In short, it runs like this: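 VDR-bla cells were plated 4 h at 37C/5% CO2, then exposed to compounds in DMSO for 16 h. After LiveBLAzer B/G FRET substrate addition and 2 h at room temperature, beta-lactamase reporter fluorescence was read.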

For assay [9] the target is unchanged. As to the kind of experiment: qHTS assay to identify small molecule antagonists of the vitamin D receptor (VDR) signaling pathway (AID 743223; active = well fitted inhibition curve with a large enough effect in the signal ratio in the repeat runs, not every such curve was filed as active; the % refers to the signal ratio). In outline:
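Quantitative HTS in VDR-bla reporter cells stimulated with 1alpha,25-dihydroxyvitamin D3, 3 nM final. Compound exposure 16 h, 37C, 5% CO2. Read-out: beta-lactamase FRET substrate fluorescence, 2 h RT.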

Assay [10] in a line: qHTS assay to identify small molecule antagonists of the vitamin D receptor (VDR) signaling pathway - cell viability counter screen (AID 743225; active = well fitted curve in the direction sought with a large enough effect in the repeat runs; an effect the other way counts as inactive or inconclusive; note: nearly all actives have a fitted effect of over 50% in size). In short, it runs like this:
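Same-well multiplex: following 16 h treatment of HEK 293T cells carrying a UAS-driven beta-lactamase reporter with compound and agonist (3 nM final), and a 2 h FRET substrate step, CellTiter-Glo was added and luminescence read after 30 min.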

Assay [11] is described as follows: qHTS assay to identify small molecule agonists of the NFkB signaling pathway (AID 1159509; active = well fitted curve in the direction sought with a large enough effect in the signal ratio in the repeat runs, not every such curve was filed as active; the % refers to the signal ratio; note: series mostly up to about 61 µM). In short, it runs like this: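 NFkB-bla ME-180 cells carry a beta-lactamase reporter under an NF-kB response element. They were plated overnight, then exposed to compounds for 5 h at 37 C. Read-out is LiveBLAzer FRET after 1.5 hr at room temperature (405 nm excitation; 460/530 nm emission).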

A short description of assay [12]: qHTS assay to identify small molecule agonists of the NFkB signaling pathway - cell viability counter screen (AID 1159515). Note: series mostly up to about 61 µM; nearly all actives have a fitted effect of over 55% in size. In outline: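 NFkB-bla ME-180 cells, 2,000/well, were plated overnight at 37 C, 5% CO2, then exposed to compounds in DMSO for 5 hr. After the bla FRET read, CellTiter-Glo was added to the same wells; luminescence was read after 30 min at room temperature.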

Assay [13] can be described thus: qHTS assay to identify small molecule agonists of the endoplasmic reticulum stress response signaling pathway (AID 1159516; active = well fitted activation curve with a large enough effect in the signal ratio in the repeat runs, not every such curve was filed as active; the % refers to the signal ratio). In short, it runs like this:
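CellSensor ESRE-bla HeLa cells, carrying a beta-lactamase reporter driven by the ER stress response element, were plated overnight and exposed to compounds for 5 hr at 37 C. Reporter activity was read as FRET substrate fluorescence after 2 hr at room temperature.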

The nature of assay [14]: qHTS assay to identify small molecule agonists of the endoplasmic reticulum stress response signaling pathway - cell viability counter screen (AID 1159517). Note: series mostly up to about 61 µM; nearly all actives have a fitted effect of over 50% in size. In outline: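 ESRE-bla HeLa cells, 1,500 per well, seeded overnight then treated with compounds for 5 hr at 37 C. After the beta-lactamase read, viability in the same wells is measured by CellTiter-Glo luminescence after 30 min at room temperature.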

A short description of assay [15]: qHTS assay to identify small molecule antagonists of the retinoid-related orphan receptor gamma (ROR-gamma) signaling pathway - cell viability counter screen (AID 1159520; active = well fitted curve in the direction sought with a large enough effect in the repeat runs; an effect the other way counts as inactive or inconclusive; note: nearly all actives have a fitted effect of over 50% in size; note: potency is the fitted concentration of half-maximal effect). In outline:
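Tet-on ROR gamma CHO cells were given compounds for 2 hr, then doxycycline hyclate at 1 uM final, and incubated 16 hr at 37 C. Viability was measured as ATP content by CellTiter-Glo luminescence.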

Assay [16] deals with Nuclear receptor ROR-gamma (Homo sapiens) (UniProt P51449). As to the kind of experiment: qHTS assay to identify small molecule antagonists of the retinoid-related orphan receptor gamma (ROR-gamma) signaling pathway (AID 1159521; active = well fitted curve in the direction sought with a large enough effect in the repeat runs; an effect the other way counts as inactive or inconclusive; note: nearly all actives have a fitted effect of over 50% in size; note: potency is the fitted concentration of half-maximal effect). In short, it runs like this: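 Inducible-expression reporter assay: doxycycline (1 uM final) switched on RORγ in CHO cells bearing a ROR response element-luciferase construct, with test compounds present from 2 h beforehand. Decreased luminescence after 16 h defined antagonist activity.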

The nature of assay [17]: qHTS assay to identify small molecule agonists of the AP-1 signaling pathway - cell viability counter screen (AID 1159525). Note: nearly all actives have a fitted effect of over 55% in size. Note: potency is the fitted concentration of half-maximal effect. In short, it runs like this:
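AP-1-bla ME-180 cells in Opti-MEM with 0.5% dialyzed FBS, compound exposure 5 h at 37 C in 15-point titration. Viability read in the same wells as ATP content by CellTiter-Glo luminescence, normalised to tetra-n-octylammonium bromide and DMSO controls.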

A short description of assay [18]: qHTS assay to identify small molecule agonists of the AP-1 signaling pathway (AID 1159526).
The nature of assay [19]: qHTS assay to identify small molecule agonists of the vitamin D receptor (VDR) signaling pathway - cell viability counter screen (AID 743224; active = well fitted curve in the direction sought with a large enough effect in the repeat runs; an effect the other way counts as inactive or inconclusive). In outline: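 VDR-bla cells were preincubated 4 h at 37C/5% CO2, then exposed to compounds for 16 h. After the 2 h room-temperature bla FRET read, CellTiter-Glo was added to the same wells and luminescence read after 30 min.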
For assay [20], the target named is Retinoic acid receptor RXR-alpha (Homo sapiens) (UniProt P19793). As to the kind of experiment: qHTS assay to identify small molecule agonists of the RXR signaling pathway (AID 1159527). Note: nearly all actives have a fitted effect of over 35% in size. In outline:
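Compounds in DMSO were added to RXR-alpha-UAS-bla HEK 293T cells kept in 2% charcoal-stripped serum, and incubated 16 hr at 37 C with 5% CO2. Reporter signal came from a 2 hr B/G FRET substrate step.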

Values joined by “and” are separate entries in the source; they are usually repeats but may differ in a detail not shown here. Identical values can stand only once. Inconclusive results are not listed. The source holds several records for some structures; these can differ, active in one and inactive in another. Active and inactive are the calls of the source. Unless noted, calls come from the whole dose curve.

Retinoic acid receptor RXR-alpha (Homo sapiens), sequence (P19793 whole entry, looked up): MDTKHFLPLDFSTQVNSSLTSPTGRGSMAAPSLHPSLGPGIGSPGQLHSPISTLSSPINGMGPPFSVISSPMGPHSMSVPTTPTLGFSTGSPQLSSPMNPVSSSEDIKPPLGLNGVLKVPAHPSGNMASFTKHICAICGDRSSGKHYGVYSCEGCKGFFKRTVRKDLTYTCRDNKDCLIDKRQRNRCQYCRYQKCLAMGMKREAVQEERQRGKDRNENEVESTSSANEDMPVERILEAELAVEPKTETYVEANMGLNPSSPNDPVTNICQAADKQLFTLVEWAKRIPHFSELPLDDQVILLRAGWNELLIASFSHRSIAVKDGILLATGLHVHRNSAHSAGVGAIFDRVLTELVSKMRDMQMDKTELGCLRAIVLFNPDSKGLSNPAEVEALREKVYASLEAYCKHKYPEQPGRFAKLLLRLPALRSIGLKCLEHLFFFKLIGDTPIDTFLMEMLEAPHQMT
Vitamin D3 receptor (Homo sapiens), sequence (P11473 whole entry, looked up): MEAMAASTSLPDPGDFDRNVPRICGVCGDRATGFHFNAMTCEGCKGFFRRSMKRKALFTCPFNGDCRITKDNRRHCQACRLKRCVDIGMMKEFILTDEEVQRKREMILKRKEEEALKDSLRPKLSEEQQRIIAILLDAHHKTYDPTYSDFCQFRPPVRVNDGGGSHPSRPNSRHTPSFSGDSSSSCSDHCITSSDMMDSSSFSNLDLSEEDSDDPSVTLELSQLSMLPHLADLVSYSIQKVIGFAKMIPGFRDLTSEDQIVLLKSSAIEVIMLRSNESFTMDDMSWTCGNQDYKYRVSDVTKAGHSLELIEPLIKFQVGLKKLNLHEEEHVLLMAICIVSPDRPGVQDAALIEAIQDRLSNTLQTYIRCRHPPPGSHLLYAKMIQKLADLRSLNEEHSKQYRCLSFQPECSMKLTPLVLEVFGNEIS

In the case of `CCCCC(CC)COC(=O)CCCCC(=O)OCC(CC)CCCC` (stereo not drawn), the result in assay [1], in assay [2], in assay [4], in assay [6], in assay [8] and in [9] was inactive. Moreover, the compound was called inactive in assay [10], in assay [11], in [12], in assay [13], in assay [14] and in [18]. Also, the Potency entry in assay [3], in [5], in assay [7], in [15], in [16] and in assay [17] was “inactive” in each case.
`OC[C@H]1O[C@@](CO)(O[C@H]2O[C@H](CO)[C@@H](O)[C@H](O)[C@H]2O)[C@@H](O)[C@@H]1O`: the compound was classed as inactive in assay [1], in assay [2], in assay [4], in assay [6], in [11] and in [12]. Further, the compound was called inactive in [13], in assay [14] and in assay [18]. For the same compound, the Potency entry in assay [5], in [15], in assay [16] and in assay [17] was “inactive” in each case.
For `CC[C@H](C)C(=O)O[C@H]1C[C@@H](C)C=C2C=C[C@H](C)[C@H](CC[C@@H]3C[C@@H](O)CC(=O)O3)[C@H]21`, the compound was called inactive in assay [1], in assay [2], in assay [4], in [6], in assay [8] and in assay [11]. For the same compound, the compound was classed as inactive in assay [12], in assay [13], in [14] and in assay [18]. In addition, the Potency in assay [5] was 62.5 µM (active) and inactive; in assay [7] it was 62.5 µM (active) and inactive; in assay [15], 27.7 µM (active); in [16], 982 nM (active) and 1.21 µM (active); in assay [17], 55.7 µM (active) and inactive.
`c1ccc(OCCOc2ccccc2)cc1`: the compound was classed as inactive in assay [1], in assay [2], in assay [8], in assay [9], in assay [11] and in assay [12]. The outcome in [13], in assay [14] and in assay [18] was inactive. The Potency entry in [5], in assay [19], in assay [15], in assay [16], in assay [17] and in [20] was “inactive” in each case.
Regarding `CN(C)CCCN`, the outcome in assay [1], in assay [2], in assay [4], in assay [6], in [8] and in [9] was inactive. In addition, the result in [10], in [11], in assay [12], in [13], in assay [14] and in assay [18] was inactive. Also, the Potency entry in assay [3], in assay [5], in assay [19], in assay [15], in [16] and in [17] was “inactive” throughout. For the same compound, the Potency entry in [20] was “inactive”.
As to `CCCCC(CC)CO` (stereo not drawn), the compound was called inactive in assay [1], in assay [2], in assay [4], in [6], in assay [8] and in assay [9]. Further, the compound was classed as inactive in assay [11], in assay [12], in assay [13], in [14] and in assay [18]. The Potency entry in [5], in assay [19], in assay [15], in assay [16] and in [17] was “inactive” throughout.
In the case of `C[C@H]1C[C@H]2[C@@H]3CCC4=CC(=O)C=C[C@]4(C)[C@@]3(F)[C@@H](O)C[C@]2(C)[C@@]1(O)C(=O)CO`, the call in assay [1], in assay [2], in assay [11], in [12], in assay [13] and in assay [14] was inactive. Further, in [18], the compound was classed as inactive. Further, the Potency entry in [5], in assay [7], in assay [15], in assay [16], in assay [17] and in [20] was “inactive” each time.
Turning to `CC(C)(N)CO`, the compound was classed as inactive in assay [1], in assay [2], in assay [4], in assay [6], in [8] and in assay [9]. For the same compound, the outcome in assay [10], in assay [11], in assay [12], in assay [13], in assay [14] and in assay [18] was inactive. In addition, the Potency result in assay [5], in assay [7], in assay [19], in assay [15], in assay [16] and in assay [17] was “inactive” in each case. In assay [20], the Potency entry is “inactive”.
